# Assay results published in PubChem BioAssay AID435005 (Broad Institute, 2010).
# Screen size: about 300,000 compounds; about 2,400 (0.8%) were called active. The entries come from a sample that favours actives as a whole. Unmarked numbers belong to inactive results.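 Rule for the calls: active = Every replicate reaches about 75%, or at least half do and their mean reaches it too (limit read from the data); inconclusive = At least half of replicates reach the limit but their mean does not; inactive = Under half of replicates reach the limit.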
# Experiment: INS-1E beta cell survival under cytokines – luminescence, primary screen (AID 435005);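 note: 0% = cytokine-treated negative control wells and 100% = positive control rescue; higher means more ATP so stronger rescue from cytokine killing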
# Conditions: INS-1E cytokine-induced death, ATP luminescence, 48 h; stronger effect = higher value; concentration not given here
row,SMILES,protection from apoptosis
1,CCCCCCCCCCCCn1ccc(=N)cc1,117% (active)
2,C[C@]12CCC3C(CC[C@H]4C[C@@H](O)CC[C@]34C)C1CC[C@@H]2O (stereo not given in full),1.25%
3,O=C1C2(Cl)C3(Cl)C4(Cl)C(Cl)(Cl)C5(Cl)C3(Cl)C1(Cl)C5(Cl)C24Cl (stereo not given),-14.2%
4,COC(=O)C1=C(c2ccccc2OCc2ccccc2)C[C@@H]2CC[C@H]1N2C(=O)NCc1ccc(OC)cc1,-9.52%
5,COC(=O)C1=C(c2ccc(F)cc2OCc2ccccc2)C[C@@H]2CC[C@H]1N2C(=O)NCc1ccc(OC)c(OC)c1,-1.83%
6,CCC(=O)c1ccc(OCC(=O)N2CCN(CC(=O)Nc3ccc(C)cc3)CC2)cc1,4.28%
7,Clc1cccc(Cl)c1Cl,5.51%
8,CCOc1cccc(=NC2CCCCC2)c2c(C)[nH]c(C)c12,115% (active)
9,C[C@]12CCC3C(CC[C@H]4C[C@@H](O)CC[C@]34C)C1C[C@@H](O)[C@H]2O (stereo not given in full),0.154%
10,C[C@]12CC[C@H](O)CC1=C([N+](=O)[O-])CC1C2CC[C@@]2(C)C1CC[C@@H]2O (stereo not given in full),-1.49%
